# APOBEC3A inh: APOBEC3A ssDNA deaminase inhibitors, primary screen, selectivity assay for APOBEC3G inhibitor project, biochemical, FAM/TAMRA oligo cleavage fluorescence; recombinant A3A, FAM/TAMRA ssDNA deamination fluorescence; inhibition, % at 20 µM; actives 0.41% (n = 330,000);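 active = at least 40% inhibition at 20 µM here, with at most 30% in a related deaminase screen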
# Target sequence (P31941 whole entry, looked up): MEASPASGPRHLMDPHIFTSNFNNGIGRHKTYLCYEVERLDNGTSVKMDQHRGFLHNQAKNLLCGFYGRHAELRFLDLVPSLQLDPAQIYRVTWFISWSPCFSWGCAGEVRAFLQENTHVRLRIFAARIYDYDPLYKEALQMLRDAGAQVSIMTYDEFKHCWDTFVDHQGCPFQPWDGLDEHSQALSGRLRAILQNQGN
# APOBEC3G inh: APOBEC3G DNA deaminase inhibitors, primary screen, biochemical, fluorescence, single-stranded DNA substrate, uHTS. AID 493012, 2011. inhibition, % at 20 µM. actives 0.28% (n = 330,000). recombinant A3G, ssDNA deamination FAM/TAMRA fluorescence;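 active = inhibition of at least 40% at 20 µM, with no more than 30% in the related APOBEC3A deaminase screen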
# beta cell repl: inducers of MIN6 beta-cell proliferation, primary screen, ATP luminescence, uHTS; MIN6 cells proliferation, ATPlite luminescence, 48 h; cells starved in 0.2% serum; 100% = growth in 10% serum; AID 2380, 2010; actives 0.29% (n = 330,000); proliferation, % at 10 µM;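 active = compounds whose signal lies at least 3.5 SD above the mean of all wells on their plate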
# A1 inh: caspase 3/7 activation in MEF A1-2A-BIM cells, primary screen, A1 inhibitor project, cell-based, luminescence, HTS; Caspase-Glo 3/7 luminescence, 3 h; percent of clofoctol response, vehicle zero; caspase activation, % (concentration not given with the values); actives 0.066% (n = 330,000); AID 2462, 2010;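 active = over half of replicate activation scores above 10%, or exactly half above 10 with the replicate mean above 10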
# A3A conf: APOBEC3A deaminase inhibitors, retest, confirmation, selectivity assay for APOBEC3G inhibitor project, biochemical, single concentration, fluorescence readout. AID 493151, 2011. inhibition, % at 20 µM. shares compounds with APOBEC3A inh. recombinant A3A, ssDNA deaminase UDG fluorescence assay. actives 63% (n = 1,400);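 active = inhibition reaching a set limit, 80% of the first screen's cutoff, at 20 µM in any replicate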
# UDG A3A counter: E. coli UDG inhibitors, confirmation, counter-screen for APOBEC3A inhibitor project, biochemical, single concentration, fluorescence, FAM/TAMRA oligo. shares compounds with APOBEC3A inh. UDG counterscreen, FAM/TAMRA uracil oligo fluorescence. inhibition, % at 20 µM. 1,000 tested, under 10 active. AID 504714, 2011; call rule not given here
# Hits are given with their value; 0 = inactive; - = no result given. Hits are enriched below; roughly 1.1% of the tested compounds scored in any of these assays.
SMILES,APOBEC3A inh,APOBEC3G inh,beta cell repl,A1 inh,A3A conf,UDG A3A counter
C[N+]1(CCOC(=O)C2(c3ccccc3)CCCC2)CCCCC1,64,0,0,0,63,0
CCOC(=O)CCCCCC(=O)Nc1ccc2c(c1)CC(=O)N([C@@H](C)CO)C[C@H](C)[C@@H](CN(C)C(=O)Nc1ccc3c(c1)OCO3)O2,0,0,0,0,-,-
Nc1ccc(-c2ccc(N)c(C(=O)O)c2)cc1C(=O)O,48,0,0,0,37,0
CCCCn1c(N)c(N(CCOC)C(=O)c2c(C)noc2C)c(=O)[nH]c1=O,0,0,0,0,-,-
Cc1ccccc1-n1c(-c2ccco2)n[nH]c1=S,0,0,0,0,-,-
O=C(CCn1c(=S)oc2ccccc21)Nc1ccccc1Br,0,0,0,0,-,-
CC1(OC(=O)C2CCCC2)C(=O)C=C2C=C3CCCCN3C=C2C1=O (stereo not drawn),43.9,0,0,0,22.8,0
CN(C)c1ccc(C(C(=O)NCc2ccccc2)N(Cc2cccnc2)C(=O)c2snc(C(N)=O)c2N)cc1 (stereo not drawn),0,0,0,-,-,-
C[C@H](NC(=O)C1CCN(S(=O)(=O)c2ccccc2)CC1)C(=O)NCc1ccc(Cl)cc1Cl,0,0,0,0,-,-
COc1ccc2c(c1)CCCC21NC(=O)N(CC(=O)NCc2cccs2)C1=O (stereo not drawn),0,0,0,0,-,-
Cc1cc(/C=N/NC(=O)C(O)(c2ccccc2)c2ccccc2)c(C)n1-c1cccc(C(=O)O)c1,45,0,0,0,0,-
CCN(C(=O)CSc1nnc(COc2cccc(C)c2)o1)c1nc(C)cs1,0,0,0,0,-,-
COc1ccc(Cl)cc1NC(=O)c1cccc(-n2cnnn2)c1,48,0,0,-,0,0
Cc1ccc(/C=C2/SC(=Nc3ccc(F)cc3)NC2=O)s1,50.8,0,0,0,63.1,0
CN(C)Cc1c(C(=O)N/N=C/c2ccncc2)nnn1-c1nonc1N,48.0,0,0,0,0,0
O=C(COc1cccc(C(F)(F)F)c1)NCC(c1ccco1)N1CCCC1 (stereo not drawn),46,0,0,0,0,-
CCN(CC)S(=O)(=O)c1cccc(C(=O)Nc2ccc(S(=O)(=O)NC3=NCCCCC3)cc2)c1,55,0,0,0,0,-
COc1ccc(S(=O)(=O)Nc2nnc(CC(C)(C)C)s2)cc1,0,0,0,0,-,-
Cc1ccc(C(=O)N/C(=C/c2ccc(Cl)cc2)C(=O)N2CCOCC2)cc1,0,0,0,0,-,-
O=C(N/N=C\c1ccc(CNS(=O)(=O)c2ccccc2)o1)C(=O)Nc1ccc(F)cc1,0,0,0,0,-,-
CC(=O)c1ccc(S(=O)(=O)N2Cc3ccccc3CC2C(=O)O)cc1 (stereo not drawn),56.4,0,0,0,56.0,0
CC1C/C(=C/c2ccco2)C(=O)/C(=C/c2ccco2)C1 (stereo not drawn),0,0,0,0,-,-
COc1cccc(-n2cnc3c(sc4nc(N5CCOCC5)c5c(c43)CCCC5)c2=O)c1,0,0,0,0,-,-
CCCNc1c(F)c(F)c2c(C)c3ccccc3nc2c1F,42.1,0,0,0,0,0
CCCn1c(=O)c2sccc2n2c(CCCC(=O)NCc3cccnc3)nnc12,0,0,0,0,-,-
SMILES,APOBEC3A inh,APOBEC3G inh,beta cell repl,A1 inh,A3A conf,UDG A3A counter
COc1ccc(-n2c(=O)c3c4c(sc3n3c(=S)[nH]nc23)CCC4)cc1,0,0,0,0,-,-
CC(C)=CCCC1=CCC2C(=O)NNC(=O)C2C1 (stereo not drawn),58.5,0,0,0,0,0
Cc1ccc(NNC(=O)c2ccno2)cc1Cl,0,0,0,0,-,-
O=C(NCc1n[nH]c(=S)n1-c1ccc(Br)cc1)c1ccc(S(=O)(=O)N2CCOCC2)cc1,0,0,0,0,-,-
COc1ccc(NC(C)=[N+](C)CCNS(=O)(=O)c2ccc(Cl)cc2)cc1,46,0,0,0,0,-
Nc1ncnc2c1ncn2[C@@H]1O[C@H](CNC(=O)[C@@H](N)COCc2ccccc2)[C@@H](O)[C@H]1O,0,0,-,-,-,-

# Source: PubChem (several laboratories)
